High-throughput results from PubChem BioAssay.
Hits are enriched below; roughly 1.1% of the tested compounds scored in any of these assays.
SNCA expr inh: Primary qHTS assay for inhibitors of alpha-synuclein gene (SNCA) expression; 140,000 compounds, 0.17% hits; Potency, µM (top dose mostly 57.2 µM), hits mostly inhibitors; HEK-293 SNCA-luciferase knock-in, luminescence, 24 h; AID 1671194, 2021; note: nearly all actives have a fitted effect of over 45% in size
IP6K1 inh: Primary qHTS assay for small molecule inhibitors of Inositol hexaphosphate kinase 1 (IP6K1); Inositol hexakisphosphate kinase 1 (Homo sapiens), Q92551; 140,000 compounds, 0.81% hits; IP6K1 kinase, ADP-Glo luminescence, 2 h; hits give low values; activity change, % (series mostly up to about 58 µM); in the data active = activity change below about -25%
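ADP-Glo luminescence measures ADP made by human IP6K1 during a 2 h RT reaction with ATP/IP6 (mix at 1.3 mM/130 uM); top library doses 57.5 and 19.1 uM final.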
GPT2 inhibitor: Primary qHTS assay for inhibitors of Glutamate pyruvate transaminase 2 (GPT2) | Alanine aminotransferase 2 (Homo sapiens), Q8TD30 | Recombinant GPT2, coupled pyruvate oxidase/HRP Amplex Red fluorescence | Potency, µM (highest dose often 57.7 µM), usual class: inhibitors | 100,000 compounds, 0.25% hits | AID 1671188, 2021; note: nearly all actives have a fitted effect of over 60% in size
Target sequence (Q8TD30 whole entry, looked up): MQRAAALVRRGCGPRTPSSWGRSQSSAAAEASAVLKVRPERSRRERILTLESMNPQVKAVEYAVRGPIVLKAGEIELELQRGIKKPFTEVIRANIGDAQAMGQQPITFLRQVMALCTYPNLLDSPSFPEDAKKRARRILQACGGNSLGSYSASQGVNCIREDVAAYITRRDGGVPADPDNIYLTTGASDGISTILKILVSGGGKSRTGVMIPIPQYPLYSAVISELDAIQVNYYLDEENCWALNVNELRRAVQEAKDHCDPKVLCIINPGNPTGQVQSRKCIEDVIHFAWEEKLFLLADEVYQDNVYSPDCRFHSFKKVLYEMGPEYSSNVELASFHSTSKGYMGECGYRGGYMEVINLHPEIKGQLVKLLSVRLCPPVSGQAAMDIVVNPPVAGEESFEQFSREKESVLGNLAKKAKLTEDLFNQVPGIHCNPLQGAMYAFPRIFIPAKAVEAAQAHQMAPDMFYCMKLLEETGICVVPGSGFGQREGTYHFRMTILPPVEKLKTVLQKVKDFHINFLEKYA
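Recombinant GPT2 (10ng/uL) with 250uM a-KG and 2mM L-alanine, 30 min at room temperature, in HEPES pH 7.5 buffer. Pyruvate detected by pyruvate oxidase/HRP/Amplex Red fluorescence after 30 min in the dark; AOA (50uM) as positive control.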
SNCA viab count: GF-AFC viability counterscreen for inhibitors of alpha-synuclein gene (SNCA) expression | HEK-293-SNCA-luc viability, GF-AFC fluorescence, 24 h | Potency, µM (highest dose often 57.1 µM), most hits filed as cytotoxic | 150,000 compounds, 0.12% hits | AID 1671193, 2021; note: nearly all actives have a fitted effect of over 30% in size
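HEK-293-SNCA-luc cells (1500/well) plated 24 h, then exposed 24 h to a dilution series; GF-AFC added 30 min at 37C, fluorescence 405/540 nm; normalised to medium-only and DMSO wells, Hill fit.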
IP6K1 inh cnf: Confirmatory qHTS assay for small molecule inhibitors of Inositol hexaphosphate kinase 1 (IP6K1). shares compounds with IP6K1 inh. recombinant IP6K1 kinase, ADP-Glo luminescence, 2 h. Potency, µM (series often up to 49 µM), usual class: inhibitors. 1,200 compounds, 13% hits; note: nearly all actives have a fitted effect of over 65% in size
Hits are given with their value; i = inactive; ? = inconclusive; nt = not tested or not shown; [ ] = remark or other dose. Unless noted, calls come from the whole dose curve; as a rule, active = well fitted curve in the direction sought with a large enough effect; inconclusive = small, poorly fitted or top-dose-only effect, or another doubt; inactive = no such curve, though single readings can be large; an effect the other way counts as inactive or inconclusive.

SMILES	SNCA expr inh	IP6K1 inh	GPT2 inhibitor	SNCA viab count	IP6K1 inh cnf
COc1ccc(S(=O)(=O)NC[C@H]2C[C@@H]3CCN2C[C@@H]3CN2CCC(Cc3ccccc3)CC2)cc1	?	i	i	?	nt
O=C(Cc1cccc(Cl)c1)N1CCN(Cc2ccccc2-c2cccnc2)CC1	i	i	i	i[12.5 µM]	nt
N#Cc1cn([C@@H]2O[C@H](CO)[C@H](O)[C@@H]2O)c2ncnc(N)c12	nt	-27.2	?	i	10.3µM
CN1[C@H]2CC(O)C[C@H]1[C@H]1O[C@H]12 (stereo not given in full)	i	nt	i	i	nt
COc1cc2c(cc1OC1CCCC1)NC(=O)C21CCN(c2cnccn2)CC1	?	-30.2	i	i	i
COc1cc2c(cc1OCc1ccccc1)NC(=O)C21CCN(c2cnccn2)CC1	i	-28.9	i	i	?
